# Assay results taken from the supplement of paper PMC8728848.
# The full list was thinned out, with the strongest signals kept by preference.
# Legend:
# Assay in all cases: glycan array binding signal (z-score within array); higher = stronger binding
# Settings in all cases: glycan notation: IUPAC condensed, linker removed
# [1] = biological target: Fuc(a1-2)Gal(b1-3)GlcNAc(b1-3)GalNAc
# Summary of the method: (§1)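 Glycan array data came from 3228 arrays in the Consortium for Functional Glycomics database, and only arrays with an available protein sequence were kept. Glycan names were put into IUPAC-condensed notation, and columns mapping to the same glycan were averaged. The binding signal is a within-array Z-score, averaged across arrays of one protein sequence run at different concentrations or buffers and across linkers. A negative Z-score can be read as non-binding.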
# [2] = biological target: Fuc(a1-2)Gal(b1-4)GlcNAc6S
# Summary of the method: as §1
# [3] = biological target: Fuc(a1-2)Gal(b1-4)[Fuc(a1-3)]GlcNAc(b1-2)[Fuc(a1-2)Gal(b1-4)[Fuc(a1-3)]GlcNAc(b1-4)]Man(a1-3)[Fuc(a1-2)Gal(b1-4)[Fuc(a1-3)]GlcNAc(b1-2)Man(a1-6)]Man(b1-4)GlcNAc(b1-4)GlcNAc
# Summary of the method: as §1
# [4] = biological target: Fuc(a1-2)Gal(b1-4)[Fuc(a1-3)]GlcNAc(b1-3)[Neu5Ac(a2-6)Gal(b1-4)GlcNAc(b1-6)]Gal(b1-4)Glc
# Summary of the method: as §1
# [5] = biological target: Fuc(a1-2)Gal6S(b1-4)Glc
# Summary of the method: as §1
# [6] = biological target: Fuc(a1-2)[Gal(a1-3)]Gal(b1-3)GlcNAc
# Summary of the method: as §1
# [7] = biological target: Fuc(a1-2)[GalNAc(a1-3)]Gal(b1-3)GalNAc(b1-3)Gal(a1-4)Gal(b1-4)Glc
# Summary of the method: as §1
# [8] = biological target: Fuc(a1-2)[GalNAc(a1-3)]Gal(b1-4)GlcNAc(b1-2)Man(a1-3)[Fuc(a1-2)[GalNAc(a1-3)]Gal(b1-4)GlcNAc(b1-2)Man(a1-6)]Man(b1-4)GlcNAc(b1-4)[Fuc(a1-6)]GlcNAc
# Summary of the method: as §1
# [9] = biological target: Fuc(a1-2)[GalNAc(a1-3)]Gal(b1-4)GlcNAc(b1-3)Gal(b1-4)GlcNAc(b1-3)Gal(b1-4)GlcNAc
# Summary of the method: as §1
# [10] = biological target: Fuc(a1-2)[GalNAc(a1-3)]Gal(b1-4)[Fuc(a1-3)]GlcNAc(b1-3)GalNAc
# Summary of the method: as §1
# [11] = biological target: Fuc(a1-4)GlcNAc
# Summary of the method: as §1
# [12] = biological target: Gal(a1-3)Gal(b1-4)GlcNAc(b1-2)Man(a1-3)[Gal(a1-3)Gal(b1-4)GlcNAc(b1-2)Man(a1-6)]Man(b1-4)GlcNAc(b1-4)GlcNAc
# Summary of the method: as §1
# [13] = biological target: Gal(b1-3)GalNAc(b1-3)Gal
# Summary of the method: as §1
# [14] = biological target: Gal(b1-3)GlcNAc(a1-6)Gal(b1-4)GlcNAc
# Summary of the method: as §1
# [15] = biological target: Gal(b1-3)GlcNAc(b1-2)Man(a1-3)[Gal(b1-3)GlcNAc(b1-2)Man(a1-6)]Man(b1-4)GlcNAc(b1-4)[Fuc(a1-6)]GlcNAc
# Summary of the method: as §1
# [16] = biological target: Gal(b1-3)GlcNAc(b1-2)[Gal(b1-3)GlcNAc(b1-6)]Man(a1-6)[Gal(b1-3)GlcNAc(b1-2)Man(a1-3)]Man(b1-4)GlcNAc(b1-4)GlcNAc
# Summary of the method: as §1
# [17] = biological target: Gal(b1-3)GlcNAc(b1-3)Gal(b1-4)Glc
# Summary of the method: as §1
# [18] = biological target: Gal(b1-3)GlcNAc(b1-3)Gal(b1-4)GlcNAc(b1-2)[Gal(b1-3)GlcNAc(b1-3)Gal(b1-4)GlcNAc(b1-6)]Man(a1-6)[Gal(b1-3)GlcNAc(b1-3)Gal(b1-4)GlcNAc(b1-2)Man(a1-3)]Man(b1-4)GlcNAc(b1-4)[Fuc(a1-6)]GlcNAc
# Summary of the method: as §1
# [19] = biological target: Gal(b1-3)GlcNAc(b1-3)Gal(b1-4)GlcNAc(b1-3)Gal(b1-4)GlcNAc(b1-2)[Gal(b1-3)GlcNAc(b1-3)Gal(b1-4)GlcNAc(b1-3)Gal(b1-4)GlcNAc(b1-6)]Man(a1-6)[Gal(b1-3)GlcNAc(b1-3)Gal(b1-4)GlcNAc(b1-3)Gal(b1-4)GlcNAc(b1-2)Man(a1-3)]Man(b1-4)GlcNAc(b1-4)[Fuc(a1-6)]GlcNAc
# Summary of the method: as §1
# [20] = biological target: Gal(b1-3)[Fuc(a1-4)]GlcNAc(b1-6)GalNAc
# Summary of the method: as §1
# [21] = biological target: Gal(b1-4)GalNAc(a1-3)[Fuc(a1-2)]Gal(b1-4)GlcNAc
# Summary of the method: as §1
# [22] = biological target: Gal(b1-4)Glc
# Summary of the method: as §1
# [23] = biological target: Gal(b1-4)GlcNAc(b1-3)Gal(b1-3)GalNAc
# Summary of the method: as §1
# [24] = biological target: Gal(b1-4)GlcNAc(b1-3)Gal(b1-4)GlcNAc(b1-3)Gal(b1-4)GlcNAc(b1-3)Gal(b1-4)GlcNAc(b1-3)Gal(b1-4)GlcNAc(b1-2)Man(a1-3)[Gal(b1-4)GlcNAc(b1-3)Gal(b1-4)GlcNAc(b1-3)Gal(b1-4)GlcNAc(b1-3)Gal(b1-4)GlcNAc(b1-3)Gal(b1-4)GlcNAc(b1-2)Man(a1-6)]Man(b1-4)GlcNAc(b1-4)GlcNAc
# Summary of the method: as §1
# [25] = biological target: Gal(b1-4)GlcNAc(b1-3)Gal(b1-4)GlcNAc(b1-3)Gal(b1-4)GlcNAc(b1-3)Gal(b1-4)GlcNAc(b1-3)Gal(b1-4)GlcNAc(b1-2)[Gal(b1-4)GlcNAc(b1-3)Gal(b1-4)GlcNAc(b1-3)Gal(b1-4)GlcNAc(b1-3)Gal(b1-4)GlcNAc(b1-3)Gal(b1-4)GlcNAc(b1-6)]Man(a1-6)[Gal(b1-4)GlcNAc(b1-3)Gal(b1-4)GlcNAc(b1-3)Gal(b1-4)GlcNAc(b1-3)Gal(b1-4)GlcNAc(b1-3)Gal(b1-4)GlcNAc(b1-2)Man(a1-3)]Man(b1-4)GlcNAc(b1-4)[Fuc(a1-6)]GlcNAc
# Summary of the method: as §1
# [26] = biological target: Gal3S(b1-4)Glc
# Summary of the method: as §1
# [27] = biological target: Gal6S(b1-3)GlcNAc
# Summary of the method: as §1
# [28] = biological target: GalNAc(a1-3)GalNAc(b1-3)Gal(a1-4)Gal(b1-4)Glc
# Summary of the method: as §1
binder,measurement,setting,value
FimD (Bordetella pertussis) (protein) MPARVISFCGAALAVWAGLAVQPAMAVDPPVDCGRALGLHFWSSASLISDQTPDGTLIGKPVVGRSLLSKSCKVPDDIKEDLSDNHDGEPVDIVLELGSNYKIRPQSYGHPGIVVDLPFGSTEETGIAIYIDFGSSPMQKVGERQWLYPQKGEVLFDVLTINGDNAEVRYQAIKVGPLKRPRKLVLSQFPNLFTYKWVFMRGTSQERVLAQGTIDTDVATSTIDLKTCRYTSQTVSLPIIQRSALTGVGTTLGMTDFQMPFWCYGWPKVSVYMSATKTQTGVDGVALPATGQAAGMASGVGVQLINGKTQQPVKLGLQGKIALPEAQQTESATFSLPMKAQYYQTSTSTSAGKLSVTYAVTLNYD,glycan array binding signal (z-score),[1],-0.342
same,glycan array binding signal (z-score),[2],-0.052
same,glycan array binding signal (z-score),[3],0.133
same,glycan array binding signal (z-score),[4],-0.355
same,glycan array binding signal (z-score),[5],-0.056
same,glycan array binding signal (z-score),[6],-0.256
same,glycan array binding signal (z-score),[7],-0.248
same,glycan array binding signal (z-score),[8],-0.394
same,glycan array binding signal (z-score),[9],0.141
same,glycan array binding signal (z-score),[10],19.2
same,glycan array binding signal (z-score),[11],1.73
same,glycan array binding signal (z-score),[12],1.67
same,glycan array binding signal (z-score),[13],-0.089
same,glycan array binding signal (z-score),[14],-0.163
same,glycan array binding signal (z-score),[15],0.621
same,glycan array binding signal (z-score),[16],0.171
same,glycan array binding signal (z-score),[17],-0.264
same,glycan array binding signal (z-score),[18],1.82
same,glycan array binding signal (z-score),[19],0.259
same,glycan array binding signal (z-score),[20],2.73
same,glycan array binding signal (z-score),[21],-0.051
same,glycan array binding signal (z-score),[22],-0.288
same,glycan array binding signal (z-score),[23],-0.264
same,glycan array binding signal (z-score),[24],0.072
same,glycan array binding signal (z-score),[25],0.919
same,glycan array binding signal (z-score),[26],-0.263
same,glycan array binding signal (z-score),[27],0.772
same,glycan array binding signal (z-score),[28],-0.169
